Inconclusive results are not listed. Activity calls are given as the source filed them. Unless noted, calls follow the shape of the full dose curve.
What was measured:
[1] = qHTS assay to identify small molecule antagonists of the vitamin D receptor (VDR) signaling pathway - cell viability counter screen (AID 743225; active = well fitted curve in the direction sought with a large enough effect in the repeat runs; an effect the other way counts as inactive or inconclusive; also: % is scaled to controls: 0 for no effect and ±100 for the full control effect; nearly all actives have a fitted effect of over 50% in size)
Outline: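 Luminescent cell viability (CellTiter-Glo) in VDR-bla HEK 293T cells after 16 h compound exposure at 37C in the presence of 3 nM final 1-alpha,25-dihydroxy vitamin D3.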

[2] = qHTS assay to identify small molecule agonists of the NFkB signaling pathway - cell viability counter screen (AID 1159515); also: series mostly up to about 61 µM; % is scaled to controls: 0 for no effect and ±100 for the full control effect; nearly all actives have a fitted effect of over 55% in size
Outline: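 Viability in NFkB-bla ME-180 cells was measured by CellTiter-Glo luminescence, 30 min room temperature, in wells already treated 5 hr with compounds and read for reporter FRET.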

[3] = qHTS assay to identify small molecule agonists of the endoplasmic reticulum stress response signaling pathway (AID 1159516; active = well fitted activation curve with a large enough effect in the signal ratio in the repeat runs, not every such curve was filed as active; the % refers to the signal ratio; also: % is scaled to controls: 0 for no effect and ±100 for the full control effect)
Outline: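 ER stress element reporter (bla) in HeLa. 1,500 cells/well, overnight attachment; 5 hr compound; 2 hr RT substrate; dual-emission fluorescence.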

[4] = qHTS assay to identify small molecule agonists of the endoplasmic reticulum stress response signaling pathway - cell viability counter screen (AID 1159517);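 also: HeLa cells carrying an ER stress response element beta-lactamase reporter; series mostly up to about 61 µM; % is scaled to controls: 0 for no effect and ±100 for the full control effect; nearly all actives have a fitted effect of over 50% in size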
Outline: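 CellTiter-Glo was added to wells already read for beta-lactamase FRET, and luminescence was recorded 30 min later. Cells: ESRE-bla HeLa, 1,500 per well, compound exposure 5 hr at 37 C.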

[5] = qHTS assay to identify small molecule antagonists of the retinoid-related orphan receptor gamma (ROR-gamma) signaling pathway - cell viability counter screen (AID 1159520; active = well fitted curve in the direction sought with a large enough effect in the repeat runs; an effect the other way counts as inactive or inconclusive; also: % is scaled to controls: 0 for no effect and ±100 for the full control effect; nearly all actives have a fitted effect of over 50% in size)
Outline: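 Tet-on ROR gamma CHO cells (1,000/well) were plated 4 hr, given compounds in DMSO for 2 hr at 37 C, then induced with 1 uM final doxycycline for 16 hr. Viability was read as ATP by CellTiter-Glo luminescence after 30 min.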

[6] = biological target: Nuclear receptor ROR-gamma (Homo sapiens) (UniProt P51449); assay: qHTS assay to identify small molecule antagonists of the retinoid-related orphan receptor gamma (ROR-gamma) signaling pathway (AID 1159521; active = well fitted curve in the direction sought with a large enough effect in the repeat runs; an effect the other way counts as inactive or inconclusive;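 also: CHO cells with doxycycline inducible ROR-gamma driving an RORE luciferase reporter; top concentration of the series differs between compounds; % is scaled to controls: 0 for no effect and ±100 for the full control effect; nearly all actives have a fitted effect of over 50% in size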)
Outline: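 CHO cells expressing RORγ under a TET-on promoter, luciferase under RORE control. Dox 1 uM final, 16 h; compounds added 2 h prior. Luminescence decrease measured.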

[7] = qHTS assay to identify small molecule agonists of the AP-1 signaling pathway - cell viability counter screen (AID 1159525); also: nearly all actives have a fitted effect of over 55% in size
Outline: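 ME-180 AP-1-bla, 2500 cells/well, Opti-MEM + 0.5% dialyzed FBS; overnight 37 °C; cpd 15-pt titration, 5 h 37 °C; CellTiter-Glo 30 min RT; luminescence read; normalised to TOAB and DMSO controls.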

[8] = qHTS assay to identify small molecule agonists of the AP-1 signaling pathway (AID 1159526); also: % is scaled to controls: 0 for no effect and ±100 for the full control effect
[9] = biological target: Retinoic acid receptor RXR-alpha (Homo sapiens) (UniProt P19793); assay: qHTS assay to identify small molecule agonists of the RXR signaling pathway (AID 1159527); also: % is scaled to controls: 0 for no effect and ±100 for the full control effect; nearly all actives have a fitted effect of over 35% in size
Outline: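 Beta-lactamase reporter assay, agonist format. Engineered HEK 293T line, charcoal-stripped FBS at 2%, overnight (16 hr) exposure, fluorescence at 460 and 530 nm after 405 nm excitation.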

[10] = qHTS assay to identify small molecule agonists of the RXR signaling pathway - cell viability counter screen (AID 1159529; active = well fitted curve in the direction sought with a large enough effect in the repeat runs; an effect the other way counts as inactive or inconclusive)
Outline: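 Same-well viability check after the LiveBLAzer FRET read: CellTiter-Glo added, luminescence measured after 30 min at room temperature. Reporter HEK 293T cells had been treated with compounds for 16 hr following a 5 hr preincubation.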

Retinoic acid receptor RXR-alpha (Homo sapiens), sequence (P19793 whole entry, looked up): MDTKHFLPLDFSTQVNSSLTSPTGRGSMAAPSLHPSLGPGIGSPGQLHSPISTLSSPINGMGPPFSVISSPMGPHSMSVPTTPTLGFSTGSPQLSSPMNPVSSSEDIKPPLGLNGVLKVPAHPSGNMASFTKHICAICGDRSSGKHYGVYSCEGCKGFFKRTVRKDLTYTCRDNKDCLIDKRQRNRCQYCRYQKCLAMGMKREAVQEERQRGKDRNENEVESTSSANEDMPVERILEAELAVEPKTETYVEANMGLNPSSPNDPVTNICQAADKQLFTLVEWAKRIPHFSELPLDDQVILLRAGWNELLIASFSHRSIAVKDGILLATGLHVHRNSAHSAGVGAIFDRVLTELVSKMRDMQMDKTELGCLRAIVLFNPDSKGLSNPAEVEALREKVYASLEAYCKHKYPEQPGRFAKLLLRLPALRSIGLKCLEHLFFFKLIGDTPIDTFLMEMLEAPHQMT

O=C(Cc1ccccc1)OCCc1ccccc1
inactive: Potency [1] | Potency [2] | Potency [3] | Potency [4] | Potency [5] | Potency [6] | Potency [7] | Potency [8] | Potency [9] | Potency [10]

OCCSSCCO
inactive: Potency [1] | Potency [2] | Potency [3] | Potency [4] | Potency [5] | Potency [6] | Potency [7] | Potency [8] | Potency [9] | Potency [10]

COC(=O)C1(O)c2ccccc2-c2ccccc21
inactive: Potency [1] | Potency [2] | Potency [3] | Potency [4] | Potency [5] | Potency [6] | Potency [7] | Potency [8] | Potency [9] | Potency [10]

CCCCCCCCP(=O)(O)O
inactive: Potency [1] | Potency [2] | Potency [3] | Potency [4] | Potency [5] | Potency [6] | Potency [7] | Potency [8] | Potency [9] | Potency [10]

C=CC(C)(CCC=C(C)C)OC(=O)c1ccccc1N (centres undefined)
inactive: Potency [1] | Potency [2] | Potency [3] | Potency [4] | Potency [5] | Potency [6] | Potency [7] | Potency [8] | Potency [9] | Potency [10]

O=C(O)C(Cl)(Cl)Br
inactive: Potency [1] | Potency [2] | Potency [3] | Potency [4] | Potency [5] | Potency [6] | Potency [7] | Potency [8] | Potency [9] | Potency [10]

O=C(O)c1cc(I)cc(I)c1I
inactive: Potency [1] | Potency [2] | Potency [3] | Potency [4] | Potency [5] | Potency [6] | Potency [7] | Potency [8] | Potency [10]

CCc1ccccc1N
inactive: Potency [1] | Potency [2] | Potency [3] | Potency [4] | Potency [5] | Potency [6] | Potency [7] | Potency [8] | Potency [9] | Potency [10]

CCCCCCCCCCCCN=C(N)N
inactive: viability change, negative = cytotoxic [1] -22.1% [at 3.11 µM] | activity, negative = cytotoxic [2] -2.48% [at 3.12 µM] | activation [3] 0.217% [at 3.11 µM] | activity change, negative = cytotoxicity [4] 5.11% [at 3.11 µM] | activity, negative = cytotoxicity [5] -5.37% [at 3.27 µM] | activity change, negative = inhibition [6] -12% [at 3.27 µM] | viability change, negative = cytotoxic [7] -1.76% [at 2.72 µM] | activation [8] 1.6% [at 2.72 µM] | activation [9] 1.85% [at 2.71 µM] | activity change, negative = cytotoxicity [10] -15.3% [at 2.72 µM]

CC[N+]1(CCOC(=O)C(O)(c2ccccc2)c2ccccc2)CCCCC1
inactive: Potency [1] | Potency [2] | Potency [3] | Potency [4] | Potency [5] | Potency [6] | Potency [7] | Potency [8] | Potency [9] | Potency [10]

COc1cc(CC#N)cc(OC)c1OC
inactive: Potency [1] | Potency [2] | Potency [3] | Potency [4] | Potency [5] | Potency [6] | Potency [7] | Potency [8] | Potency [9] | Potency [10]

O=C1NC(=O)C(=O)C(=O)N1
inactive: Potency [1] | Potency [2] | Potency [3] | Potency [4] | Potency [5] | Potency [6] | Potency [7] | Potency [8] | Potency [9] | Potency [10]
